The nature of the assay: Cytotoxicity counterscreen for inhibitors of SARS-CoV-2 cell entry (AID 1645845). Also: nearly all actives have a fitted effect of over 50% in size. The essentials: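 Counterscreen run in the same HEK293-ACE2 line as the pseudotyped-particle entry assay, without particles. Viability after 48 h at 37 C was read as ATP luminescence, scaled between cell-containing and cell-free wells.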
A general note: Counterscreens check selectivity or assay interference.

Results filed as inconclusive are left out. Where a call stands in place of a potency, no number is given. Active and inactive are the calls of the source. Calls follow the shape of the full dose curve.

For the compound `NS(=O)(=O)c1cc2c(cc1Cl)NC(C(Cl)Cl)NS2(=O)=O` (centres undefined), the Potency entry was “inactive”. The same measure for `C[N+](C)(C)CCCCCC[N+](C)(C)C`: “inactive”; for `CCN(CC)CC#CCOC(=O)C(O)(c1ccccc1)C1CCCCC1` (centres undefined): “inactive”; for `O=c1[nH]c(=O)n([C@H]2C[C@H](O)[C@@H](CO)O2)cc1I`: “inactive”. As for `CC(C)Cc1ccc(C(C)C(=O)O)cc1` (centres undefined), the entry is “inactive”; as for `CCc1cc(C(N)=S)ccn1`, “inactive”; as for `CC(C(=O)O)c1ccc2c(c1)[nH]c1ccc(Cl)cc12` (centres undefined), “inactive”. For `CN(C)CCOC(=O)C(c1ccccc1)C1(O)CCCC1` (centres undefined), the Potency entry was “inactive”.

With `Cc1ccccc1C(=O)N1CC/C(=N\OS(=O)(=O)O)c2ccc(Cl)cc21`, the Potency entry was “inactive”. The same measure for `CCC[C@@H]1C[C@@H](C(=O)N[C@@H]([C@H]2O[C@H](SC)[C@H](O)[C@@H](O)[C@H]2O)[C@H](C)Cl)N(C)C1`: “inactive”; for `CCC[C@@H]1C[C@@H](C(=O)N[C@@H]([C@H]2O[C@H](SC)[C@H](O)[C@@H](O)[C@H]2O)[C@@H](C)O)N(C)C1`: “inactive”; for `CCn1ccc(NS(=O)(=O)c2ccc(N)cc2)nc1=O`: “inactive”. As for `CN[C@@H]1CCc2[nH]c3ccc(C(N)=O)cc3c2C1`, the entry is “inactive”; as for `O=C(O)CN(CCN(CC(=O)O)CC(=O)O)CCN(CC(=O)O)CC(=O)O`, “inactive”; as for `c1ccc2c(CC3=NCCN3)cccc2c1`, “inactive”.

Turning to `CC(=O)Nc1ccc(C(=O)O)cc1`, the Potency result was “inactive”. As for `O=C(NCCO[N+](=O)[O-])c1cccnc1`, the entry is “inactive”; as for `CCCCCCCCCCCCCCCC(=O)OC(C)C`, “inactive”.

Regarding `CC(=O)OCC(=O)[C@H]1CC[C@H]2[C@@H]3CCC4=CC(=O)CC[C@]4(C)[C@H]3CC[C@]12C`, the Potency entry is “inactive”.

Source of the values: PubChem BioAssay (NCATS).
